The campaign covered roughly 190,000 compounds. About 4,100 (2.2%) were called active. The sample holds actives, similar compounds and a random draw of the others, so the mix is not that of the screen. A number with no mark means an inactive call.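 The calls were made as follows: active = thallium flux slope and its plate-corrected score both differing from the plate sample mean at a set confidence after two filtering rounds, in either direction; inactive = the rest.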

The target of this assay is Solute carrier family 12 member 5 (Homo sapiens) (UniProt Q9H2X9). Briefly: KCC2 cotransporter modulators, thallium flux, primary screen, cell-based, HEK293 KCC2, FluoZin-2 fluorescence, MLSMR (AID 1456).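 Also: slope of fluorescence scaled to starting intensity during 10 to 20 s after thallium.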 To be noted: KCC2 cells, thallium flux FluoZin-2 fluorescence; at 10 µM.
Sequence of Solute carrier family 12 member 5 (Homo sapiens) (Q9H2X9 whole entry, looked up): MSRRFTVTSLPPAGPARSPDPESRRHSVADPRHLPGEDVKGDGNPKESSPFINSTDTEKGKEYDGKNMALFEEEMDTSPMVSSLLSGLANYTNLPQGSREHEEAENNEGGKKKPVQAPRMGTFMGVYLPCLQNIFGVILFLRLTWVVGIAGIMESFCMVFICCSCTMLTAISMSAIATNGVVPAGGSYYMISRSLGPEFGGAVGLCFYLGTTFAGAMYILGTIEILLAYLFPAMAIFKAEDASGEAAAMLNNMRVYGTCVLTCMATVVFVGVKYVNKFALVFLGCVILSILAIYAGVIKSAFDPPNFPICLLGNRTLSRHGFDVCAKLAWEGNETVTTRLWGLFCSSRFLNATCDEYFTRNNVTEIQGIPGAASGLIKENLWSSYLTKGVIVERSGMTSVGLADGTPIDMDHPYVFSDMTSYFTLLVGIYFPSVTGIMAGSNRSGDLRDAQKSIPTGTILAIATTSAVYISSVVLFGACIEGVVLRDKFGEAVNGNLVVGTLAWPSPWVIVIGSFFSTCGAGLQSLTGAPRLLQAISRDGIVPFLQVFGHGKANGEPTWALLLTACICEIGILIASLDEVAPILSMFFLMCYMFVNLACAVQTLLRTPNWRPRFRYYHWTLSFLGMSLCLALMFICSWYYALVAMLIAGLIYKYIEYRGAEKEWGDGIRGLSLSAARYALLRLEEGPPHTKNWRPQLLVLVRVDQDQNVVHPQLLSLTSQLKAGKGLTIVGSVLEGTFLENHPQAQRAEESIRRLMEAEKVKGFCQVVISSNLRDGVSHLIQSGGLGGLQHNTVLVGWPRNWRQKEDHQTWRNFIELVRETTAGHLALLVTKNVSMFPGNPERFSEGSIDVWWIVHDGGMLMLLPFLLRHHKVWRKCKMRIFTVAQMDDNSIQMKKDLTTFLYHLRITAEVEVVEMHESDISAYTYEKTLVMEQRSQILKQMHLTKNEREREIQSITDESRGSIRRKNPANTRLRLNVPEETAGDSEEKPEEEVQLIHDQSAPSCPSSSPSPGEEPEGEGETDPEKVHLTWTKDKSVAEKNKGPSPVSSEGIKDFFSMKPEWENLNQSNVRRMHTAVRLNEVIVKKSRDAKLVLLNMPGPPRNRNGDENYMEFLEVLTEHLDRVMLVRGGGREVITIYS
Take `Cc1ccccc1Nc1nnc(SCC(=O)c2cc3ccccc3o2)s1`: the B-score of Tl+ flux slope (higher = more flux/activation; lower = inhibition) was -2.32.
To `Cc1ccccc1Cn1c2ccccc2c2cnn(CC(=O)NCc3ccco3)c(=O)c21` belongs -0.21; to `Fc1ccc2nc(-c3ccccc3)nc(SCc3nnc(-c4ccccc4)o3)c2c1`, 41.8 (active).
On to `CC(=O)N1N=C(c2ccncc2)OC1(Cc1ccccc1)Cc1ccccc1`, for which the B-score of Tl+ flux slope (higher = more flux/activation; lower = inhibition) was -0.683.
The same measure for `CC(C)CNC(=O)COC(=O)/C=C/c1ccco1`: 0.238.
To `COc1ccc(OCc2cccc(C(=O)N3CCCC3)c2)cc1` belongs 0.115; to `CCOc1ccccc1N1CN(Cc2ccccc2)CNC1=S`, -0.426.
The same measure for `COc1ccc([N+](=O)[O-])cc1NC(=O)COC(=O)/C=C/c1ccco1`: -3.66 (active); for `S=C(Cc1ccc(Cl)cc1)N1CCOCC1`: 0.203; for `CC(C)CC(=O)NC(=S)NNC(=O)c1cccc([N+](=O)[O-])c1`: 0.86.
On to `COc1cc(OC)c(OC)cc1/C=N/Nc1ncnc2c1[nH]c1ccc(C)cc12`, for which the B-score of Tl+ flux slope (higher = more flux/activation; lower = inhibition) was -1.07.
The same measure for `O=C(c1cc(-c2cccc(O)c2)on1)N1CCc2ccccc2C1`: -2.87; for `Cc1ccc(OCc2n[nH]c(=S)n2-c2ccc(C)cc2)cc1`: 13.5 (active).
To `CC(C)Cc1nnc(NC(=O)CCC(=O)Nc2ccc3cn[nH]c3c2)s1` belongs 0.683.
The same measure for `O=C(Nc1nncs1)c1ccccc1NS(=O)(=O)c1cccs1`: -1.71.
As to `Nc1nnnn1/N=C/c1cc([N+](=O)[O-])ccc1O`, the B-score of Tl+ flux slope (higher = more flux/activation; lower = inhibition) was -0.19.
The same measure for `S=c1nccc(-c2cc(Cl)sc2Cl)[nH]1`: 7.16 (active).
The same measure for `CCN(CC)CCn1cnc2c1c(=O)n(CCOC(=O)c1cc(OC)c(OC)c(OC)c1)c(=O)n2C`: -0.175.
The same measure for `Cc1cc(OCCCCOc2ccc(C#N)cc2)ccc1[N+](=O)[O-]`: 2.16.
In the case of `O=C1NC(c2cccc(Cl)c2)Nc2ccccc21` (stereo unspecified), the B-score of Tl+ flux slope (higher = more flux/activation; lower = inhibition) was 0.445.
The same measure for `Cc1nnc(Nc2ccccc2F)s1`: -0.881; for `CC(C)Cc1nc(Cl)c(C#N)c2c1CCC2`: -0.778; for `O=C(Nc1cc(Cl)cc(Cl)c1)C(NCCCO)c1ccccc1` (stereo unspecified): -0.607.
The same measure for `Cc1ccc(N(C(=O)c2sc(C)nc2C)C(C(=O)NC(C)(C)C)c2ccncc2)cc1` (stereo unspecified): 0.0067.
Take `CCNC(=S)Nc1ccc(OC(F)(F)F)cc1`: the B-score of Tl+ flux slope (higher = more flux/activation; lower = inhibition) was -0.759.
Regarding `COc1cc(NC(=O)c2ccccc2NS(=O)(=O)c2ccc(Cl)s2)cc(OC)c1`, the B-score of Tl+ flux slope (higher = more flux/activation; lower = inhibition) is -5.32 (active).
To `O=C(Nc1ccc2ccccc2c1)/C(=C/c1cccc(Br)c1)NC(=O)c1ccco1` belongs -1.51.
Take `O=C(NCc1ccccc1)c1ccc(S(=O)(=O)Nc2cccc(C(F)(F)F)c2)cc1`: the B-score of Tl+ flux slope (higher = more flux/activation; lower = inhibition) was -1.11.
To `COc1ccnc(Oc2ccccc2)c1-c1ncn[nH]1` belongs 0.306; to `C=CCNC(=S)NNC(=O)c1ccc(Br)o1`, 0.645.
Regarding `COc1cc(/C=C2/C(=O)NN(c3ccc(F)cc3)C2=O)cc([N+](=O)[O-])c1O`, the B-score of Tl+ flux slope (higher = more flux/activation; lower = inhibition) is -2.31.
The same measure for `COc1cccc(NC(=O)CN(C)CC(=O)Nc2ccc3c(c2)CCC3)c1`: -0.353.
The same measure for `Cc1onc(-c2ccccc2)c1C(=O)NNC(=S)NC(=O)c1ccc(F)cc1`: 8.51 (active).
To `O=C1c2cccc3c([N+](=O)[O-])ccc(c23)C(=O)N1CC1CCCO1` (stereo unspecified) belongs -3.38.
As for `Nc1nnn(CC(=O)N/N=C/c2ccc(O)cc2)n1`, the B-score of Tl+ flux slope (higher = more flux/activation; lower = inhibition) is 0.292.
The same measure for `Cc1ccccc1-c1n[nH]c(=S)n1/N=C/c1ccc(-c2ccccc2Br)o1`: 5.28 (active); for `Cc1ccc(OCC(=O)NNC(=S)NCc2ccccc2)cc1`: 9.51 (active); for `C=CCn1c(=S)sc2c(=O)[nH]c(C)nc21`: -0.647.
As for `CNC(=O)c1cc2c(ccc3ccccc32)oc1=N`, the B-score of Tl+ flux slope (higher = more flux/activation; lower = inhibition) is -0.785.
The same measure for `COc1cc(/C=C2/C(=O)ON=C2C)ccc1OCc1cccc(F)c1`: 0.0292; for `O=C(Nc1ccccc1F)C1C2C=CC3(O2)C1C(=O)N(c1cccnc1)C3C(=O)NC1CCCCC1` (stereo unspecified): -6.39 (active); for `N#CCSc1nc2c(c(=O)n1Cc1ccccc1)C1(CCCC1)Cc1ccccc1-2`: 1.45.
To `Nc1c(C(=O)NCc2ccccc2)nnn1Cc1cccc(Cl)c1` belongs -1.02; to `S=C(NCc1ccc(Cl)cc1)NC1CCCCC1`, -1.07.
Turning to `O=[N+]([O-])/C=C1\CCCCCN1`, the B-score of Tl+ flux slope (higher = more flux/activation; lower = inhibition) was 0.62.
To `C/C(=N\NC(=O)CC(C)C)c1c(C(F)(F)F)[nH]n(-c2nc3ccccc3s2)c1=O` belongs -1.82.
Turning to `S=C(NCc1ccc2c(c1)OCO2)NCc1ccco1`, the B-score of Tl+ flux slope (higher = more flux/activation; lower = inhibition) is -0.178.
Take `S=C(NNC(=S)NC1CC2CCC1C2)NC1CC2C=CC1C2` (stereo unspecified): the B-score of Tl+ flux slope (higher = more flux/activation; lower = inhibition) was 0.801.
The same measure for `O=C(O)CSCc1nc2ccccc2s1`: 0.175; for `CCC(=O)NC(=Nc1nc2ccccc2s1)NC(=O)CC`: 41 (active); for `O=C(Nc1cc(C(F)(F)F)ccc1Cl)C(=O)N1CCCCC1`: 0.245.
To `Cc1ccc2cc(/C=N/NC(=O)[C@@H]3CCCN3)c(Cl)nc2c1` belongs 0.721; to `O=[N+]([O-])c1cc([N+](=O)[O-])c2cccnc2c1O`, -1.12; to `CCN1CCN(C(=O)CCN2C(=O)c3ccccc3C2=O)CC1`, 0.322.
The same measure for `CC(C)C(NC(=O)c1ccc(Cl)cc1)C(=O)O` (stereo unspecified): 1.28; for `CCCCC(CC)CNC(=O)C(=O)C1C(=O)Nc2ccccc21` (stereo unspecified): 8.5 (active); for `CN1CCN(c2ccc(CNS(=O)(=O)c3cccc(F)c3)cc2)CC1`: -0.58.
As to `CCOc1ccccc1C1CC(c2ccc(Cl)cc2)Nc2nc(N)nn21` (stereo unspecified), the B-score of Tl+ flux slope (higher = more flux/activation; lower = inhibition) was -3.62 (active).
The same measure for `Oc1ccc(N=Nc2nccs2)c(O)c1`: 0.824.
To `CCOC(=O)N/N=C1\CC(C)S(=O)(=O)c2ccc(Cl)cc21` (stereo unspecified) belongs -0.00493; to `CCCc1nc2c(c(=O)c3ccccc3n2C)c(=O)n1-c1cc(C)cc(C)c1`, -2.43.
To `CCCOC(=O)CC1C(=O)NCCN1Cc1ccc(F)cc1` (stereo unspecified) belongs -4.12 (active); to `N#Cc1c(NCCO)ccc([N+](=O)[O-])c1NCCO`, -0.904.
As for `O=C(Cn1c(-c2ccc(Cl)cc2)noc1=O)N1CCN(c2ccccc2F)CC1`, the B-score of Tl+ flux slope (higher = more flux/activation; lower = inhibition) is -4.49 (active).
To `C[C@@H](C(=O)Nc1ccc2ccccc2c1)[C@@H]1C[C@@]1(C)[C@@H](NC(=O)c1cccnc1)c1ccccc1` belongs -2.53 (active); to `Cc1cccc(NC(=O)c2ccc([N+](=O)[O-])o2)c1`, -0.0536; to `CN(C)C(=O)c1nc2ccc(Cl)cn2c1CNCc1cccc(OC(F)(F)F)c1`, -0.562.
The same measure for `Cc1ccc(-c2nnn(CC(=O)N(Cc3ccco3)C(C(=O)NC(C)(C)C)c3ccncc3)n2)o1` (stereo unspecified): -1.04.
To `Cc1ccc(/C=C/C(=O)O)cc1S(=O)(=O)N1CCC(Cc2ccccc2)CC1` belongs -2.01; to `CSCCC(Nc1nc2ccccc2s1)C(=O)O` (stereo unspecified), 0.0417; to `CC1C(=O)NC(=O)C1c1ccccc1` (stereo unspecified), 0.0909.
With `COCCCNC(=S)NC(=O)c1ccccc1`, the B-score of Tl+ flux slope (higher = more flux/activation; lower = inhibition) is 1.23.
The same measure for `COc1cc(OC)cc(/C(N)=N/O)c1`: -0.654; for `COc1ccc(-n2c(=S)[nH]c3sc4c(c3c2=O)CCc2ccccc2-4)cc1`: 11.6 (active); for `CC(CC(=O)Nc1cc(C(F)(F)F)ccc1Cl)c1ccccc1` (stereo unspecified): -1.96.
To `COC(=O)c1ccc(S(=O)(=O)N(CCO)Cc2ccccc2)n1C` belongs 0.0796; to `O=C(O)C(NS(=O)(=O)c1cccc2nsnc12)c1ccccc1` (stereo unspecified), 0.0778; to `S=C(Nc1cccc(Cl)c1)Nc1ccc2cn[nH]c2c1`, -0.0612.
`CCCc1cc(-c2n[nH]c(=S)n2CC)c2ccccc2n1`: the B-score of Tl+ flux slope (higher = more flux/activation; lower = inhibition) was -0.942.
The same measure for `CCN(CC)CCn1c(=S)[nH]c2ncccc2c1=O`: 0.847; for `Cc1ccc(NCc2n[nH]c(=S)n2-c2ccccc2)cc1Cl`: 20.1 (active).
The same measure for `CCOc1ccc(NC(=S)N2CCCCCC2)cc1`: -0.294.
To `COC(=O)[C@H](C)[C@H]1C[C@]1(C)[C@H](NC(=O)OCc1ccccc1)c1ccccc1` belongs 2.81.
As to `O=S(=O)(NCc1ccco1)c1cnc(Cl)c(Cl)c1`, the B-score of Tl+ flux slope (higher = more flux/activation; lower = inhibition) was -2.3.
Consider `Cc1cccc(C(=O)OCC(=O)NCC(C)C)c1O`, for which the B-score of Tl+ flux slope (higher = more flux/activation; lower = inhibition) is -0.558.
Turning to `O=C(Nc1ccccc1)Nc1nc2ccccc2s1`, the B-score of Tl+ flux slope (higher = more flux/activation; lower = inhibition) is 0.018.
As for `CCNC(=O)CCc1nc(-c2ccc(C)cc2)no1`, the B-score of Tl+ flux slope (higher = more flux/activation; lower = inhibition) is 0.371.
As to `CCOC(=O)C1CCN(CCC(=O)Nc2cccc(C)c2)CC1`, the B-score of Tl+ flux slope (higher = more flux/activation; lower = inhibition) is 0.406.
To `COc1ccc(C2/C=C\CN(CC(C)C)CC(=O)N2Cc2ccc(F)cc2)cc1` (stereo unspecified) belongs -1.57; to `Cc1ccc(Nc2nnc(SCC(=O)c3cc4ccccc4o3)s2)cc1C`, -8.65 (active); to `FC(F)Oc1ccccc1NC(=S)Nc1cccc(Cl)c1Cl`, 6.89 (active).
To `CSc1nc(-c2ccco2)nn1C(=O)c1ccccc1Cl` belongs -1.08; to `Cc1ccc(S(=O)(=O)/N=C(/NC(=S)Nc2c(C)n(C)n(-c3ccccc3)c2=O)c2ccccc2)cc1`, -0.219.
To `Cc1cccc(-n2c(=O)c3c(C)c(C)sc3n(CC(N)=O)c2=O)c1` belongs 0.771.
For the compound `COc1ccc(OCCC(=O)c2ccc(OC)cc2)cc1`, the B-score of Tl+ flux slope (higher = more flux/activation; lower = inhibition) was 0.534.
The same measure for `O=C1Cc2ccccc2Sc2ccc(Cl)cc21`: 0.587.
With `Cc1ccc(-c2nc3ccccc3[nH]c2=O)cc1`, the B-score of Tl+ flux slope (higher = more flux/activation; lower = inhibition) is 0.871.
The same measure for `Cc1ccc(C)c(NC(=O)C(OC(=O)c2ccc(C)s2)c2ccccc2)c1` (stereo unspecified): 0.676; for `COC(=O)c1sc(NC(=S)NC(=O)c2ccc(C)cc2)nc1C`: 33.9 (active).
The same measure for `COC(=O)CNc1nc(Cl)nc(N2CCC(C)CC2)n1`: 0.436; for `CNC1(c2nnnn2-c2c(C)cccc2C)CCOC(C)(C)C1` (stereo unspecified): -0.333.
